An excerpt weighted towards active compounds, which were near 18% of everything screened.
KAT2A inh: inhibitors of human GCN5L2 histone acetyltransferase | Q92830 | GCN5L2 HAT assay, ThioGlo1 CoA-SH fluorescence | Potency, µM (series often up to 58.9 µM), usual class: inhibitors | actives 0.21% (n = 390,000) | AID 504327
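ThioGlo1-coupled HAT assay: 20nM GCN5L2, 70uM acetyl-CoA, 75uM H3(1-25) peptide, pH 7.5. Fluorescence read at 340/540nm at start and after 20 min at room temperature.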
DT40 TDP1 no CPT: qHTS for Inhibitors of human tyrosyl-DNA phosphodiesterase 1 (TDP1): qHTS in cells in absence of CPT. DT40 Tdp1-/- hTDP1 cells, no CPT, ATP luminescence, 48 h. Potency, µM (doses to about 46.2 µM), actives largely listed as inhibitors. actives 15% (n = 420,000). AID 686978, 2013; further: nearly all actives have a fitted effect of over 55% in size
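Chicken DT40 Tdp1-/- cells complemented with human TDP1, screened without camptothecin (DMSO vehicle only), 400 cells/well. Compounds pin-transferred, cells incubated at 37 °C for at least 48 hr. Growth read as ATP-dependent luminescence (CellTiter-Glo, 30 min at RT).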
TDP1 cell CPT: growth inhibition of DT40 Tdp1-/-;hTDP1 cells with camptothecin (screen for TDP1 inhibitors) | chicken DT40 Tdp1-/-;hTDP1 cells + 20 nM CPT, ATP luminescence, 48 h | Potency, µM (top dose mostly 46.2 µM), hits mostly inhibitors | actives 12% (n = 420,000) | AID 686979; further: nearly all actives have a fitted effect of over 55% in size
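Chicken DT40 Tdp1-/- cells stably complemented with human TDP1 were seeded at 400 cells/well in medium containing 20 nM camptothecin, exposed to pin-transferred compounds, and grown at 37 °C for at least 48 hr. Viability was read as ATP luminescence.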
TDP1 inh: TDP1 (human) enzyme inhibition; recombinant TDP1, AlphaScreen DNA substrate cleavage; actives 0.28% (n = 350,000); AID 485290; Potency, µM (highest dose often 130 µM), usual class: inhibitors; further: nearly all actives have a fitted effect of over 40% in size
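Here, a 5' biotin and 3' phosphotyrosine-FITC DNA oligonucleotide reports Tdp1 activity: intact substrate bridges AlphaScreen beads, while cleavage leaves a 3' phosphate and drops signal. All incubations at room temperature.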
VDR inhibitor: blocks the human vitamin D receptor | P11473 | VDR-SRC2-3 peptide fluorescence polarization, 2 h | AID 504847 | actives 0.93% (n = 400,000) | Potency, µM, hits mostly inhibitors
Target sequence (P11473 whole entry, looked up): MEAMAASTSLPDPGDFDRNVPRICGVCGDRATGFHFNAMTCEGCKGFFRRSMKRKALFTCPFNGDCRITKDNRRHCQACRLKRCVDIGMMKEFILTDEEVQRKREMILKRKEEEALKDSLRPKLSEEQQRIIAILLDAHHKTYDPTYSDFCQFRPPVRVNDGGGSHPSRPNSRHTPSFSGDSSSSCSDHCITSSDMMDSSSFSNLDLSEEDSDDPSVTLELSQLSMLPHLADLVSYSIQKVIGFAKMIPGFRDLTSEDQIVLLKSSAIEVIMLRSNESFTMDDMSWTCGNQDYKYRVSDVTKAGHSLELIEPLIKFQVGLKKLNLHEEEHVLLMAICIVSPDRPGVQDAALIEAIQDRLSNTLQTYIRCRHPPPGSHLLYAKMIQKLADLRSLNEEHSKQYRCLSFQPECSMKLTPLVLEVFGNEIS
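Two reagent solutions held at 4 deg C in the dark were dispensed, compounds pinned at 23 nl, and the mixture incubated 2 h at room temperature. Read-out: fluorescence polarization of VDR–SRC2-3 peptide binding.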
PLK1 PBD block: PLK1 (human) polo-box domain binding inhibition; P53350; Plk1 PBD binding of FITC phosphopeptide, fluorescence polarization; Potency, µM, most hits filed as inhibitors; actives 2.8% (n = 360,000); AID 720504; further: series mostly up to about 57 µM; nearly all actives have a fitted effect of over 65% in size
A number is an active result; . = inactive; ? = inconclusive; / = no result shown; ! = not confirmed by another sample. The call rests on the fitted dose curve; in most records, active means well fitted curve in the direction sought with a large enough effect; inconclusive means small, poorly fitted or top-dose-only effect, or another doubt; inactive means no such curve, though single readings can be large; an effect the other way counts as inactive or inconclusive.

SMILES | KAT2A inh | DT40 TDP1 no CPT | TDP1 cell CPT | TDP1 inh | VDR inhibitor | PLK1 PBD block
CCCCCCCn1c(=O)c(C(=O)Nc2cnccn2)c(O)c2ccccc21 | . | 0.581µM | 0.82µM | / | . | .
CCOc1cc2c(cc1OCC)-n1cccc1C(c1c(O)cccc1OC)NC2 (stereo not given) | . | 10µM | 13µM | / | . | .
ClCCN(CCCl)c1ccc(/C=C/c2sc3ccccc3[n+]2CCCCI)cc1 | / | 2.5µM | 3.2µM | / | / | /
CCCC1COC(Cn2cncn2)(c2ccc(Cl)cc2Cl)O1 (stereo not given) | . | ? | ? | . | 50µM! | .
CC(C)(C)OC(=O)N(CCc1ccccc1)Cc1ccc(OCc2cccc(NC(=O)c3ccccc3)c2)cc1 | / | 21µM | ? | / | . | ?
Cc1ncc(CN2CCCC(C(=O)c3sccc3C)C2)s1 (stereo not given) | . | . | ? | . | . | .
O=c1[nH]c(=O)n(Cc2ccco2)c(O)c1C=NCc1cccs1 | / | . | . | . | . | .
CCCSc1nc(O)c(CC)c(=O)n1C(C)CC (stereo not given) | . | . | . | . | . | .
CCOc1cc2c(cc1OCC)-n1cccc1C(c1ccc(OC(F)F)cc1)NC2 (stereo not given) | . | 18µM | ? | / | . | .
CCCCCCn1c(=O)c(C(=O)Nc2cccc(C)n2)c(O)c2ccccc21 | . | 3.66µM | 3.66µM | / | . | .
CN1C(=O)C(C2c3ccccc3C(=O)N2Cc2ccccc2)C(=O)N(C)C1=O (stereo not given) | . | . | . | . | . | .
CC(C)[C@@]1(NC(=O)[C@@H]2C[C@H]3c4cccc5[nH]cc(c45)C[C@@H]3N(C)C2)O[C@@]2(O)[C@H]3CCCN3C(=O)[C@H](Cc3ccccc3)N2C1=O | . | ? | ? | . | . | /
Oc1ccc(Cl)cc1Sc1cc(Cl)ccc1O | / | 18.4µM | 18.4µM | . | . | ?
CN1CC=C(/C=C/c2ccc(-c3ccccc3)cc2)CC1 | . | 12µM | 15µM | / | . | .
CN(C(=O)Oc1ccc(C(=O)c2ccc(Cl)cc2)cc1)c1ccccc1 | . | 16µM | 23µM | . | . | .
c1cc2c(cc1N1CCOCC1)CNCc1cnnn1-2 | / | . | . | / | / | .
O=[N+]([O-])c1ccc(N(CCO)CCO)c2c1no[n+]2[O-] | / | 0.16µM | 0.092µM | / | / | .
C=CCN1C(=O)/C(=C/c2ccc3c(c2)CCCN3CCC)C(=O)NC1=S | . | ? | ? | / | ? | .
COc1ccc(/C=C2/C(=O)NC(=O)N(Cc3ccco3)C2=O)cc1 | ? | / | / | . | / | /
COc1ccc(CCNc2nccn(-c3ccc(C)c(C)c3)c2=O)cc1OC | . | 13µM | 15µM | . | . | /
NC(=Nc1ccccc1)NN=Cc1c[nH]c2ccccc12 | / | 0.92µM | 1µM | / | . | .
O=C1Nc2ccccc2C1Cc1nc2ccccc2c(=O)n1-c1ccccc1 (stereo not given) | . | ? | ? | / | ? | 21µM
CCCNC(=O)N1[C@H]2CC[C@@H]1C(C(=O)OC)=C(c1cccc(C#N)c1)C2 | . | . | . | . | . | .
Cc1[nH]c2ccc(OCc3ccccc3)cc2c1CCN | . | 13µM | 14.6µM | / | . | .
CCOC(=O)[C@]12Cc3cc(OC)ccc3[C@H]1N(CC(=O)OC)C(=O)c1ccccc12 | / | . | . | / | / | .
CCn1c(=O)cc(SCC(=O)N2CCC3(CC2)OCCO3)c2ccccc21 | . | ? | ? | . | . | .
O=C(Cc1ccc(Cl)c(Cl)c1)N1CCCCC1CN1CCCC1 (stereo not given) | . | . | . | . | . | /
C[C@H](N)CN1CCc2ccc(Br)cc21 | . | ? | ? | . | . | .

From PubChem BioAssay
